Compound activity as filed in PubChem.
The list is not random: actives were taken first. Their share in the collection is about 12%.
PLK1 PBD block = qHTS for Inhibitors of PLK1-PDB (polo-like kinase 1 - polo-box domain): Primary Screen; Serine/threonine-protein kinase PLK1 (Homo sapiens), P53350; Plk1 PBD binding of FITC phosphopeptide, fluorescence polarization; Potency, µM, for the others: max response, negative = inhibition, most hits filed as inhibitors; 360,000 compounds, 2.8% hits; AID 720504, 2013; further: series mostly up to about 57 µM; on the % scale 0 is the no-effect control and ±100 the full control effect; nearly all actives have a fitted effect of over 65% in size
G9a inh = qHTS Assay for Inhibitors of Histone Lysine Methyltransferase G9a; Histone-lysine N-methyltransferase EHMT2 (Homo sapiens), Q96KQ7; G9a H3K9 monomethylation, AlphaScreen, 2 h; Potency, µM (doses to about 102 µM), for the others: at the highest dose activity, negative = inhibition, usual class: inhibitors; 350,000 compounds, 8.8% hits; AID 504332, 2011; further: on the % scale 0 is the no-effect control and ±100 the full control effect; nearly all actives have a fitted effect of over 75% in size
Target sequence (Q96KQ7 913-1193 limits assumed): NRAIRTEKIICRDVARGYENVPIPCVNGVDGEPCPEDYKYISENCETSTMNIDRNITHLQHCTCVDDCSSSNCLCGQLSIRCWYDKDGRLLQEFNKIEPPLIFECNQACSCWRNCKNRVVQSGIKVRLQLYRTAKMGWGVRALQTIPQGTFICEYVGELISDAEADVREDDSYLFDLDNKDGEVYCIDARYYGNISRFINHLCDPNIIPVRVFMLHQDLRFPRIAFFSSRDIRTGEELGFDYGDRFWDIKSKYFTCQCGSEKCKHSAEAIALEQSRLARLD
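Chemiluminescent proximity detection of H3K9 monomethylation, read after 10 min bead incubation in the dark. Reaction: 20 nM G9a, 500 nM biotin-H3K9 peptide, 20 uM SAM cofactor, 2 h, room temperature, following 15 min enzyme-compound preincubation.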
BAZ2B inh = qHTS Assay for Inhibitors of BAZ2B; Bromodomain adjacent to zinc finger domain protein 2B (Homo sapiens), Q9UIF8; AlphaScreen BAZ2B-H3K14Ac peptide displacement; Potency, µM (highest dose often 114 µM), for the others: top-dose activity change, negative = inhibition, most hits filed as inhibitors; 360,000 compounds, 4.4% hits; AID 504333, 2011; further: on the % scale 0 is the no-effect control and ±100 the full control effect; nearly all actives have a fitted effect of over 60% in size
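Protein-peptide AlphaScreen: BAZ2B 50 nM, b-H3K14Ac 50 nM, 1x PBS pH 7.4 + 0.01% Tween-20. Preincubation 30 min RT; cpd 30 min RT (top 110 uM); beads 20 min RT, light-protected.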
JMJD2A Tudor = qHTS Assay for Inhibitors of JMJD2A-Tudor Domain. AID 504339, 2011. AlphaScreen JMJD2A-Tudor / H3K4me3 peptide binding. Potency, µM (series often up to 114 µM), inactives show at the top dose activity change, negative = inhibition, hits mostly inhibitors. 390,000 compounds, 4.4% hits; further: on the % scale 0 is the no-effect control and ±100 the full control effect; nearly all actives have a fitted effect of over 50% in size
HP1b chromo inh = HTS for Inhibitors of HP1-beta Chromodomain Interactions with Methylated Histone Tails; AlphaScreen HP1-beta / biotin-H3K9me3 peptide binding; Potency, µM (top dose mostly 114 µM), without a hit: at the top dose activity change, negative = inhibition, usual class: inhibitors; 390,000 compounds, 0.56% hits; AID 540317, 2011; further: nearly all actives have a fitted effect of over 70% in size
Target sequence (P83916 whole entry, looked up): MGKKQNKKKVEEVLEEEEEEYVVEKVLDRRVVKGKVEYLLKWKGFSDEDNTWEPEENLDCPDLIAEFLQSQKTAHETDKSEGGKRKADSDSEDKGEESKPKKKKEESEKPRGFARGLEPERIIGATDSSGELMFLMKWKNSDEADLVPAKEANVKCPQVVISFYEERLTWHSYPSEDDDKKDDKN
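Compound inhibition of the preformed complex between 50 nM HP1-beta and 50 nM biotinylated H3K9me3 peptide was read by AlphaScreen. Buffer was PBS pH 7.4 with 0.01% Tween-20. Incubations ran 30 min at room temperature, with 10 ug/mL donor/acceptor beads.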
Sfp inh = qHTS Assay for Inhibitors of Bacillus subtilis Sfp phosphopantetheinyl transferase (PPTase); Potency, µM, for inactives: largest response in the series, negative = inhibition, actives largely listed as inhibitors; Biochemical Sfp PPTase activity, qHTS; AID 1490, 2009; 310,000 compounds, 3.5% hits;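 further: the enzyme is Sfp with the accession as filed and its product quenches rhodamine fluorescence; 0% = enzyme reaction without inhibitor and -100% = no enzyme wells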
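With Hepes-Na pH 7.6 buffer containing 10 mM MgCl2, Sfp (15 nM) modified BHQ-2-YbbR (12.5 uM) using rhodamine-CoA (5 uM). Two reads 30 minutes apart at 525/598 nm yielded each well's rate.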
An asterisk follows results filed as active; u = inconclusive; x = not tested or not shown; [ ] = remark or other dose. The call rests on the fitted dose curve; in most records, active means well fitted curve in the direction sought with a large enough effect; inconclusive means small, poorly fitted or top-dose-only effect, or another doubt; inactive means no such curve, though single readings can be large; an effect the other way counts as inactive or inconclusive. Potency means the concentration at half of the fitted maximal effect.

SMILES	PLK1 PBD block	G9a inh	BAZ2B inh	JMJD2A Tudor	HP1b chromo inh	Sfp inh
O=C(CCc1ccccc1)Nc1ccc(F)cc1F	-1.7%	28.9%[12.7 µM]	13.6%	4.2%	29.4%	18.6%
Cc1nnc2ccc(-c3ccc(NC(=O)c4ccc(Cl)nc4)cc3)nn12	x	79.4µM*	-34.8%	x	x	11.8%
Clc1ccc(-c2cnc3cccnn23)cc1	-10.6%	x	x	x	x	x
C=CCNc1nc(-c2c(C)nc3sccn23)cs1	-17.3%	28.2µM*	-10.9%	-30.0%	18.2%	-16.1%
CN(CC(=O)Nc1ccc(N2CCOCC2)cc1)C(=O)CSc1ccccc1F	u	u	1.8%	-13.2%	35.6%	x
CC(=O)N1Cc2ccccc2C(C)CC12CCCCC2 (stereo unspecified)	-8.7%	18.5%[59 µM]	11.1%	0.7%	22.2%	-4.7%
COc1ccc2c(C)cc(N3CCCCCC3)nc2c1	1.7%	u	22.4µM*	12.6µM*	-19.3%	u
O=C1C2C3C=CC(CC3)C2C(=O)N1c1ccc([N+](=O)[O-])cc1 (stereo unspecified)	-7.5%	31.6µM*	-3.6%	-5.6%	19.2%	5.4%
CCCCC[C@H](O)/C=C/C=C\C/C=C\C/C=C\CCCC(=O)O	x	29.5%[59 µM]	x	x	x	9.9%
O=C(N/N=C/c1oc(O)c2ccccc12)c1ccccc1	-11.9%	11.2µM*	-15.8%	-8.1%	38.5%	13.1%
COC(=O)c1c(NC(=O)Cc2ccccc2)sc2c1CC(C)(C)NC2(C)C	23.8µM*	x	-7.9%	-26.2%	-9.1%	28.2µM*
COc1ccc(OC)c(Nc2nc(NCCCN(C)C)nc(N)c2[N+](=O)[O-])c1	-19.1%	44.7µM*	31.6µM*	35.5µM*	-21.2%	-10.8%
CCN(CC)CCNC(=O)c1[nH]c2ccc(OCc3ccccc3)cc2c1C	-1.2%	50.1µM*	u	u	u	u
C#CCOCCOCCOCCNc1nc(N2CCN(C(=O)[C@H](CCC(=O)O)n3cc(C(N)CO)nn3)CC2)nc(N2CCN(C(=O)[C@H](Cc3ccc(O)cc3)n3cc(C(N)CC(C)C)nn3)CC2)n1 (stereo partly specified)	x	u	31.6µM*	x	x	4.0%
CC(C)CC(c1nnnn1C(C)C)N1CCN(c2ccccc2)CC1 (stereo unspecified)	-0.5%	3.4%	3.8%	u	14.0%	21.7%
C=CCSc1nc(C)c(CCC(C)C)c(=O)[nH]1	26.7µM*	-4.4%	1.7%	-32.8%	19.3%	8.0%
Cc1ccc(NC(=O)c2ccc(-n3nncc3-c3ccccc3)cc2)cc1	x	x	x	-15.4%[57.1 µM]	3.3%[57 µM]	x
CCSCCNC(=O)c1cc(-n2cnnc2)ccc1Cl	-6.8%	2.51µM*	0.6%	-7.2%	36.2%	-0.9%
CCOC(=O)N1CCC(Nc2c(NCCN3CCN(Cc4ccccc4)CC3)c(=O)c2=O)CC1	0.4%	32.6%[59 µM]	-0.1%	-12.2%	18.6%	4.9%
Cc1ccc(CN2CCN(C(=O)c3ccncc3)CC2)cc1	-1.8%	8.91µM*	22.4µM*	7.94µM*	u	u
O=[N+]([O-])c1ccc(C(c2sc3nc(-c4ccco4)nn3c2O)N2CCN(Cc3ccccc3)CC2)cc1 (stereo unspecified)	x	u	u	u	-14.1%	x
OC[C@H]1O[C@@H](O[C@@H]2OC=C[C@H]3[C@H](O)[C@@H]4O[C@]4(CO)[C@@H]23)[C@H](O)[C@@H](O)[C@@H]1O	x	x	x	x	x	-1.3%
Cc1nn(CCC#N)c2nc(-c3ccccc3)cc(C(F)(F)F)c12	-1.9%	5.7%	12.3%	3.5%	36.6%	-11.7%
O=C1/C(=C/c2ccccc2)SC(=S)N1N1C(=O)C2CC2C1=O (stereo unspecified)	-21.7%	25.1µM*	-26.2%	-25.1%	-15.5%	-16.2%
